Source: PubChem BioAssay (NCI)
Compounds without any hit were thinned out: in the full panel of roughly 79,000, 15% have a hit. Unmarked numbers belong to inactive results. Calls of active or inactive are those of the source. No stated cut-off is given here; in the data, active means growth inhibition above about 70%; inactive means the rest.

Experiment: NCI Yeast Anticancer Drug Screen. Data for the rad50 strain (AID 155);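 further: 0% = growth of vehicle-only cultures of the same strain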
Details: S. cerevisiae rad50 strain growth inhibition; at 50.0 µM; active compounds read high
Method in brief: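 Compounds were tested on a yeast strain with an engineered DNA damage repair alteration; the reported value is growth inhibition normalised to vehicle treatment.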

**Q.** For `COc1cc(C(=O)N/N=C/c2cccc([N+](=O)[O-])c2)cc(OC)c1OC`, which growth inhibition is on record?
**A.** -5.5%

**Q.** With `COC(=O)c1ccccc1Br` as the compound, how does the growth inhibition read?
**A.** -1.7%

**Q.** For `c1ccc(/C(=N\N=C(/c2ccccc2)c2cccs2)c2cccs2)cc1`, which growth inhibition is on record?
**A.** 18.3%

**Q.** For `Cc1cc(NC(=O)CSCC(=O)O)no1`, which growth inhibition is on record?
**A.** -19.2%

**Q.** Which growth inhibition does the source give for `CC(=O)c1ccc(C)c(N)c1` here?
**A.** -4.15%

**Q.** Which growth inhibition does the source give for `O=C(O)c1cccc([N+](=O)[O-])c1O` here?
**A.** -41.4%

**Q.** For `CC1OC(Oc2c(-c3ccc(O)c(O)c3)oc3cc(O)cc(O)c3c2=O)C(O)C(O)C1O` (stereo not drawn), which growth inhibition is on record?
**A.** 21.4%

**Q.** For `N#CC1(Nc2ccc3c4c(cccc24)CC3)CCCCC1`, which growth inhibition is on record?
**A.** 0.8%

**Q.** With `Nc1ccc(C(=O)c2ccc(N)c(Br)c2)cc1Br` as the compound, how does the growth inhibition read?
**A.** 15%

**Q.** Which growth inhibition does the source give for `CC(=O)Oc1ccc(Br)cc1C(=O)O` here?
**A.** -15.2%

**Q.** Which growth inhibition does the source give for `O=C(NN=C1CCCCC1)C(=O)NN=C1CCCCC1` here?
**A.** 34.1%

**Q.** With `Nc1ncnc2c1nc(N)n2C1OC(CO)C(O)C1O` (stereo not drawn) as the compound, how does the growth inhibition read?
**A.** -2.6%

**Q.** Which growth inhibition does the source give for `N#CCCc1ccc(O)cc1` here?
**A.** -25.1%

**Q.** With `CCCCOC(OCCCC)c1ccccc1` as the compound, how does the growth inhibition read?
**A.** -26.5%

**Q.** Which growth inhibition does the source give for `CCCNC(=O)c1ccc(S(N)(=O)=O)cc1` here?
**A.** -1.5%

**Q.** For `CCCCCCCO`, which growth inhibition is on record?
**A.** -11%

**Q.** Which growth inhibition does the source give for `COc1ccccc1NC(=O)c1cc2cc(Br)ccc2cc1O` here?
**A.** 34.8%

**Q.** Which growth inhibition does the source give for `COc1cc(C(=O)NC(=S)Nc2ccc3ccccc3c2)cc(OC)c1OC` here?
**A.** 11.3%

**Q.** For `OCC(O)C(O)C(O)C(O)/C=N/O` (stereo not drawn), which growth inhibition is on record?
**A.** 1.4%

**Q.** With `O=[N+]([O-])c1ccc(-c2noc(-c3cccs3)n2)cc1` as the compound, how does the growth inhibition read?
**A.** -3.2%

**Q.** With `CC1CCCC(CC(N)=O)CC1` (stereo not drawn) as the compound, how does the growth inhibition read?
**A.** 7.8%

**Q.** For `COc1cc(OC)c2ccc(=O)oc2c1`, which growth inhibition is on record?
**A.** 27.2%

**Q.** For `N=c1c(C(=O)OCc2ccccc2)ncc(CCl)n1O`, which growth inhibition is on record?
**A.** 37.3%

**Q.** For `Cc1cc2nc(CO)[nH]c2cc1C`, which growth inhibition is on record?
**A.** -2.95%

**Q.** With `CC(CN1CCCCC1)NC(=O)c1scnc1-c1ccccc1` (stereo not drawn) as the compound, how does the growth inhibition read?
**A.** -5.45%

**Q.** With `COc1ncnc2c1cnn2C` as the compound, how does the growth inhibition read?
**A.** 7.6%

**Q.** Which growth inhibition does the source give for `O/N=C/c1ccc(O)cc1O` here?
**A.** -11.9%

**Q.** With `O=c1[nH]nc(SC2CCCCC2)c(=O)[nH]1` as the compound, how does the growth inhibition read?
**A.** -12.1%

**Q.** With `CCCCCCCCOC(=O)c1ccccn1` as the compound, how does the growth inhibition read?
**A.** -6.75%

**Q.** Which growth inhibition does the source give for `CN(C)c1nc2c([nH]1)c(=O)n(C)c(=O)n2C` here?
**A.** 22.4%

**Q.** For `COC(=O)c1ccc(NC(=O)CCl)cc1`, which growth inhibition is on record?
**A.** 44.8%

**Q.** For `OCCN(CCO)C(=S)S`, which growth inhibition is on record?
**A.** 2.15%

**Q.** With `CC(=O)Nc1cccc(NC(C)=O)n1` as the compound, how does the growth inhibition read?
**A.** 6.25%

**Q.** Which growth inhibition does the source give for `COc1cc(C2c3cc4c(cc3C3OC(=O)C2C3CO)OCO4)cc(OC)c1OC` (stereo not drawn) here?
**A.** -7.4%

**Q.** For `COc1cc(/C=C(\C#N)C(=O)c2ccccc2)ccc1OCc1ccccc1`, which growth inhibition is on record?
**A.** -1.1%

**Q.** With `COCCOC(=O)c1ccc(C(C)C)cc1` as the compound, how does the growth inhibition read?
**A.** 8.8%

**Q.** With `Cc1cc(O)ccc1O` as the compound, how does the growth inhibition read?
**A.** 31%

**Q.** With `NC(N)=Nc1cc2ccccc2c2ccccc12` as the compound, how does the growth inhibition read?
**A.** -1.2%

**Q.** With `O=C(/C=C\c1ccc(O)cc1)c1ccccc1` as the compound, how does the growth inhibition read?
**A.** 15.9%

Experiment: NCI Yeast Anticancer Drug Screen. Data for the mec2-1 strain (AID 157)
Details: S. cerevisiae mec2-1 strain, at 50.0 µM, active compounds read high
Method in brief: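 Strain: mec2-1 (DNA repair/cell cycle alteration). Compound exposure, then growth measured; inhibition expressed relative to vehicle.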

**Q.** Which growth inhibition does the source give for `COc1cc(C(=O)N/N=C/c2cccc([N+](=O)[O-])c2)cc(OC)c1OC` here?
**A.** -13.4%

**Q.** With `COC(=O)c1ccccc1Br` as the compound, how does the growth inhibition read?
**A.** 7.8%

**Q.** Which growth inhibition does the source give for `c1ccc(/C(=N\N=C(/c2ccccc2)c2cccs2)c2cccs2)cc1` here?
**A.** -23.1%

**Q.** Which growth inhibition does the source give for `Cc1cc(NC(=O)CSCC(=O)O)no1` here?
**A.** -34.5%

**Q.** With `CC(=O)c1ccc(C)c(N)c1` as the compound, how does the growth inhibition read?
**A.** 0.15%

**Q.** With `O=C(O)c1cccc([N+](=O)[O-])c1O` as the compound, how does the growth inhibition read?
**A.** 1.35%

**Q.** Which growth inhibition does the source give for `CC1OC(Oc2c(-c3ccc(O)c(O)c3)oc3cc(O)cc(O)c3c2=O)C(O)C(O)C1O` (stereo not drawn) here?
**A.** -8.25%

**Q.** With `N#CC1(Nc2ccc3c4c(cccc24)CC3)CCCCC1` as the compound, how does the growth inhibition read?
**A.** 7.2%

**Q.** For `Nc1ccc(C(=O)c2ccc(N)c(Br)c2)cc1Br`, which growth inhibition is on record?
**A.** -0.85%

**Q.** With `CC(=O)Oc1ccc(Br)cc1C(=O)O` as the compound, how does the growth inhibition read?
**A.** -24.2%

**Q.** With `O=C(NN=C1CCCCC1)C(=O)NN=C1CCCCC1` as the compound, how does the growth inhibition read?
**A.** 13.6%

**Q.** With `Nc1ncnc2c1nc(N)n2C1OC(CO)C(O)C1O` (stereo not drawn) as the compound, how does the growth inhibition read?
**A.** -17.9%

**Q.** With `N#CCCc1ccc(O)cc1` as the compound, how does the growth inhibition read?
**A.** -44.2%

**Q.** With `CCCCOC(OCCCC)c1ccccc1` as the compound, how does the growth inhibition read?
**A.** -9.5%

**Q.** Which growth inhibition does the source give for `CCCNC(=O)c1ccc(S(N)(=O)=O)cc1` here?
**A.** 1%

**Q.** For `CCCCCCCO`, which growth inhibition is on record?
**A.** -17.9%

**Q.** Which growth inhibition does the source give for `COc1ccccc1NC(=O)c1cc2cc(Br)ccc2cc1O` here?
**A.** 41.1%

**Q.** With `COc1cc(C(=O)NC(=S)Nc2ccc3ccccc3c2)cc(OC)c1OC` as the compound, how does the growth inhibition read?
**A.** 2.6%

**Q.** With `OCC(O)C(O)C(O)C(O)/C=N/O` (stereo not drawn) as the compound, how does the growth inhibition read?
**A.** 0.7%

**Q.** Which growth inhibition does the source give for `O=[N+]([O-])c1ccc(-c2noc(-c3cccs3)n2)cc1` here?
**A.** -31.9%

**Q.** For `CC1CCCC(CC(N)=O)CC1` (stereo not drawn), which growth inhibition is on record?
**A.** 1.05%

**Q.** With `COc1cc(OC)c2ccc(=O)oc2c1` as the compound, how does the growth inhibition read?
**A.** 8.4%

**Q.** Which growth inhibition does the source give for `N=c1c(C(=O)OCc2ccccc2)ncc(CCl)n1O` here?
**A.** 80.5% (active)

**Q.** For `Cc1cc2nc(CO)[nH]c2cc1C`, which growth inhibition is on record?
**A.** -40%

**Q.** With `CC(CN1CCCCC1)NC(=O)c1scnc1-c1ccccc1` (stereo not drawn) as the compound, how does the growth inhibition read?
**A.** -10%

**Q.** For `COc1ncnc2c1cnn2C`, which growth inhibition is on record?
**A.** 3.6%

**Q.** With `O/N=C/c1ccc(O)cc1O` as the compound, how does the growth inhibition read?
**A.** -5.45%

**Q.** With `O=c1[nH]nc(SC2CCCCC2)c(=O)[nH]1` as the compound, how does the growth inhibition read?
**A.** -3.1%

**Q.** Which growth inhibition does the source give for `CCCCCCCCOC(=O)c1ccccn1` here?
**A.** 0.3%

**Q.** For `CN(C)c1nc2c([nH]1)c(=O)n(C)c(=O)n2C`, which growth inhibition is on record?
**A.** -15.2%

**Q.** With `COC(=O)c1ccc(NC(=O)CCl)cc1` as the compound, how does the growth inhibition read?
**A.** 37%

**Q.** With `OCCN(CCO)C(=S)S` as the compound, how does the growth inhibition read?
**A.** -5.75%

**Q.** With `CC(=O)Nc1cccc(NC(C)=O)n1` as the compound, how does the growth inhibition read?
**A.** 10.8%

**Q.** For `COc1cc(C2c3cc4c(cc3C3OC(=O)C2C3CO)OCO4)cc(OC)c1OC` (stereo not drawn), which growth inhibition is on record?
**A.** -9.95%

**Q.** With `COc1cc(/C=C(\C#N)C(=O)c2ccccc2)ccc1OCc1ccccc1` as the compound, how does the growth inhibition read?
**A.** -18.8%

**Q.** For `COCCOC(=O)c1ccc(C(C)C)cc1`, which growth inhibition is on record?
**A.** 0.35%

**Q.** Which growth inhibition does the source give for `Cc1cc(O)ccc1O` here?
**A.** 25.1%

**Q.** For `NC(N)=Nc1cc2ccccc2c2ccccc12`, which growth inhibition is on record?
**A.** -7.15%

**Q.** Which growth inhibition does the source give for `O=C(/C=C\c1ccc(O)cc1)c1ccccc1` here?
**A.** -14.3%
